This passage reports activation (% of control) results from PubChem BioAssay AID932 (The Scripps Research Institute Molecular Screening Center, 2007).

The whole screen tested about 200,000 compounds, of which about 5,100 (2.5%) were called active. For the sample, actives were picked, then their nearest neighbours and some compounds at random. A number with no mark means an inactive call.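 How the source made its calls: active means activation above the screen-wide mean activation plus 3 SD (cut at about 130% in these data); inactive means the rest.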

The assay is described as follows: potentiators of IFN-gamma driven STAT1 reporter – cell-based, HTS, luciferase reporter, primary screen (AID 932).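 Further: raw ratio to IFN-gamma control signal so 100% means no change and 0% no light.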 The settings on record: NIH 3T3 STAT1-luciferase reporter, luminescence, at 5.5 µM, stronger effect = higher value, 100% = IFN-gamma alone, no compound. (Reporter assays use an easily measured gene product as a stand-in for the process of interest.)
Regarding `CCCc1c(C)nc2c(Br)cccc2c1Cl`, the activation (% of control) was 97.5%.

Take `COc1ccc2nc(Nc3nc(-c4ccncc4)cs3)sc2c1`: the activation (% of control) is 140% (active). As to `COc1cc(/C=C2/C(=O)ON=C2C)ccc1OCc1ccccc1F`, the activation (% of control) was 129% (active). Next, `COc1cc([C@H](Cc2ccccc2)NC(C)=O)oc(=O)c1`: 96.8%.

As to `O=C(Nc1cccc(CCc2ccccn2)c1)c1ccc(Cl)cc1`, the activation (% of control) was 96.1%. Next, `Cc1ccc(S(=O)(=O)N(C)C)cc1NC(=O)c1ccccc1Br`: 106%. The result for `O=C(Nc1ccc(Cl)cn1)Nc1cccs1` reads 123%; that for `Cc1ccc(-c2csc(NNC(=O)c3ccccc3)n2)cc1`, 102%. As for `O=C(N/N=C/C=C/c1ccco1)c1cccs1`, the activation (% of control) is 127%. The result for `Cc1nn(Cc2ccc(Cl)cc2)c(Cl)c1/C=N/NC(=O)c1cccnc1` reads 94.4%.

`COC(=O)c1cccc([N+](=O)[O-])c1CS(=O)(=O)c1ccc(C)cc1`: the activation (% of control) is 98.8%.

Turning to `COc1ccc(C(=O)/C=C/Nc2ccccn2)cc1`, the activation (% of control) was 23.6%. The result for `CC(=O)OC(C(=O)NC1CCCCC1)c1ccccc1` (centres undefined) reads 95.8%. Next, `COc1ccc(/C(N)=N/OC(=O)CCCc2ccccc2)cc1`: 108%.

As for `CCOC(=O)CSc1nc2ccc(C)cc2[nH]1`, the activation (% of control) was 111%.

`CC(=O)c1sc(NC(=O)CCCOc2ccccc2C)nc1C`: the activation (% of control) was 105%.

Turning to `C=C(C)CSc1nc(N)c2c3c(sc2n1)CCC3`, the activation (% of control) was 135% (active). As for `Cc1ccc(NC(=O)Nc2cccc(C(F)(F)F)c2)nc1`, the activation (% of control) was 129% (active). Next, `COc1cccc(C(=O)Nc2nc3ccc(S(C)(=O)=O)cc3s2)c1`: 119%. `CCc1ccc(C2C(C#N)=C(N)N(N(C)C)C3=C2C(=O)CCC3)s1` (centres undefined): the activation (% of control) was 105%.

For `CC(=O)NS(=O)(=O)c1ccc(NC(=O)C2C3C=CC(C3)C2C(=O)O)cc1` (centres undefined), the activation (% of control) is 99.5%. Next, `CN1C=CC=C/C1=C1\SC(=S)N(Cc2ccccc2)C1=O`: 104%; `CCS(=O)(=O)n1nc(-c2ccccc2)nc1SCc1ccccc1`: 130% (active); `CC(C)(C)C1CCC(=NNC(=O)c2cc(-c3ccccc3)n[nH]2)CC1` (centres undefined): 113%. Next, `O=C(CC(=O)N/N=C\c1ccc(F)cc1)NCCc1ccccc1`: 100%; `COc1cccc(C(=O)Nc2ccc(NC(=O)c3ccco3)cn2)c1`: 108%. On to `CCOc1ccc2nc(NCCNS(=O)(=O)c3ccccc3)c(C#N)cc2c1`, for which the activation (% of control) was 102%. In the case of `O=C(COC(=O)c1ccccc1C(=O)c1ccccc1)c1ccco1`, the activation (% of control) was 103%. `COc1ccc(S(=O)(=O)N2CCCCCC2)cc1C(=O)OCC(=O)Nc1cc(C)on1`: the activation (% of control) was 97%. The result for `CCC(O)C1CCN(Cc2cn(-c3ccc(OC)cc3)nc2-c2cccc(F)c2)CC1` (centres undefined) reads 107%; that for `O=C(Nc1nnc(C2CC2)s1)c1ccccn1`, 129% (active). Next, `CSc1ccc(C#N)cc1NC(=O)c1cccc(Cl)c1`: 106%; `CC(=O)c1sc(NC(=O)C2=NN(c3ccccc3)C(=O)CC2)nc1C`: 98.2%. Next, `CC(C)C(=O)Nc1cccc(C(=O)Nc2ccc3c(c2)OCO3)c1`: 120%.

Regarding `COc1ccc(S(=O)(=O)N2CCN(C(=O)c3cc(C)oc3C)CC2)cc1`, the activation (% of control) is 90.8%. The result for `COCCCNC(=O)Cn1cc(/C=C(\C#N)C(=O)N2CCN(c3ccccc3)CC2)c2ccccc21` reads 96.8%; that for `COc1ccc(NC(=O)/C(Cl)=C(/Cl)S(=O)Cc2ccc(C)cc2)cn1` (centres undefined), 222% (active). `NS(=O)(=O)c1ccc(NC(=O)COC(=O)c2ccc(Cl)nc2)cc1`: the activation (% of control) is 103%. Next, `Cc1cc(O)c(NC(=O)c2ccc(C)c([N+](=O)[O-])c2)cc1C`: 103%; `O=C(CC1CCCCC1)NCc1ccco1`: 108%. Next, `CC(C)OC(=O)CN1CCN(c2ccc(Cl)cc2)CC1`: 92.2%. The result for `CSc1ccc(/C=N/NC(=O)c2cccc(Cl)c2)cc1` reads 150% (active). `Cc1nc(N2CCCCC2)sc1C=O`: the activation (% of control) was 96.9%. Next, `COc1ccc(C2CC(c3cccs3)=Nc3ccccc3S2)cc1OC` (centres undefined): 106%; `Cc1ccc(S(=O)(=O)N(NC2=NS(=O)(=O)c3ccccc32)C(=O)c2ccccc2)cc1`: 106%. Regarding `CS(=O)(=O)c1sc2nc(-c3ccccc3)cc(-c3ccccc3)c2c1N`, the activation (% of control) is 104%. For `COc1ccc(-n2nc3c(c2NC(=O)c2ccc(N4C(=O)CCC4=O)cc2)CSC3)cc1`, the activation (% of control) was 96.7%. Next, `CN(C)c1ccc(/C=N/NC(=O)c2ccc(Cn3cc(Br)cn3)o2)cc1`: 135% (active); `O=C(CSc1nnc2ccc(-c3ccncc3)nn12)N1CCCCC1`: 95.3%.
